This passage reports viability results from PubChem BioAssay AID818 (SRMLSC, 2007).

The whole screen tested about 140,000 compounds, of which about 2,100 (1.5%) were called active.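 Rule for the calls: active = viability at or under a set limit, the compound median less 4 SD (cut at about 6% in these data); inactive = the rest.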 The full list was thinned out, with actives kept by preference.

This assay in a line: primary screen for growth suppressors in beta-catenin knockout HCT116 cells (colon tumor, human) (AID 818).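 Note: 0% = Hyamine 1622 control at 20 µM and 100% = untreated cell control.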 To be noted: CellTiter-Glo, 60 h, at 10 µM, stronger effect = lower value. (In general: In ATP-based viability assays light output follows the ATP content of the culture.)
As usually defined, the viability is a read-out of living cells in per cent, often relative to untreated cells. For the compound `Cc1[nH]n(-c2ccc(Cl)cc2)c(=O)c1/C=N/n1c(C)nc2ccccc2c1=O`, the viability was 22.4% (inactive). With `CCCCn1c(O)c(N=NC(=O)Cn2c(C(F)(F)F)nc3ccccc32)c2ccccc21`, the viability is 93.1% (inactive).

As for `CCc1nccn1S(=O)(=O)c1cccc([N+](=O)[O-])c1`, the viability is 96.5% (inactive). `C=CCc1cccc2cc(C(=O)OCC)c(=O)oc12`: the viability is 97.7% (inactive). To `Cc1ccc(S(=O)(=O)NCCSc2ccccc2)cc1[N+](=O)[O-]` belongs 104% (inactive).

As to `CCCOc1ccc(C(=O)C(CCC(CNCC)C(=O)c2ccc(OCCC)cc2)CNCC)cc1` (configuration not stated), the viability is 0.87% (active). The figure for `O=C1CCCC2=C1C(c1ccccc1)n1c(s/c(=C/c3cccc(F)c3)c1=O)=N2` (configuration not stated) is 83.9% (inactive); for `COc1ccc(CC(=O)Nc2ccc(C(=O)NC(C)(C)C)cc2)cc1` it is 84.5% (inactive). The figure for `CCOC(=O)/C(=C\c1ccc([N+](=O)[O-])cc1)C(=O)c1cc(C(C)=O)c(Nc2ccccc2)s1` is 1.71% (active); for `Cc1nn(-c2ccccc2)c(-n2cccc2)c1C(=O)O` it is 95.6% (inactive). As for `COc1ccc(-c2cc(C(F)(F)F)nc(SCC(=O)Nc3ccc4c(c3)OCO4)n2)cc1OC`, the viability was 91.6% (inactive). The figure for `Cc1ccc(NC(=O)c2oc(=O)c3ccccc3c2-c2ccccc2)c(C)c1` is 38.7% (inactive); for `CCC(C(=O)OCCN(CC)CC)c1ccccc1` (configuration not stated) it is 106% (inactive); for `c1ccc2c(c1)C(=NC1CCCCC1)NC2=NC1CCCCC1` it is 5.56% (active). On to `CC1=CC(C)(C)Nc2ccc(OC(=O)CN3C(=O)C4CCCCC4C3=O)cc21` (configuration not stated), for which the viability was 0.52% (active). To `Cn1ncc2c(NNC(=O)Cc3cccc4ccccc34)ncnc21` belongs 86.8% (inactive); to `CC(C)(C)CC(C)(C)NCC(O)COCCOc1ccc(Br)cc1` (configuration not stated), 1.6% (active); to `CC1(C)CC(=O)C/C(=N\NC(=O)c2cccs2)C1`, 93% (inactive). In the case of `COc1ccc2nc(Nc3nc4cc5c(cc4s3)OCCO5)sc2c1`, the viability is 90.5% (inactive). In the case of `CC(=O)c1c(O)cc2n(c1=O)-c1ccc(Cl)cc1C2(C)C`, the viability is 91.5% (inactive). For `Cc1ccc(SCCC(=O)NC(C(C)C)C(C)C)cc1`, the viability was 89.2% (inactive).

`COc1ccc(C2NC(=S)NC3=C2CCc2ccccc23)cc1OC` (configuration not stated): the viability is 81.8% (inactive). `FC(F)Oc1ccccc1NC(=S)Nc1cccc(Cl)c1Cl`: the viability is 94.2% (inactive). To `Oc1ccc(Cl)cc1/C=N/c1nc2ccccc2[nH]1` belongs 89.3% (inactive); to `Cc1nc(N2CCCC2C(=O)O)c2oc3ccccc3c2n1` (configuration not stated), 95.6% (inactive); to `CN1CCN(CC(=O)Nc2sc3c(c2C#N)CCC(C(C)(C)C)C3)CC1` (configuration not stated), 3.32% (active). To `COc1ccccc1N=Cc1c(O)c2ccccc2oc1=O` belongs 84.7% (inactive); to `N=c1n(CCc2ccccc2)c2ccccc2n1Cc1ccccc1F`, 3.71% (active). The figure for `Cc1cc(C)c2c3c(sc2n1)C(c1ccccc1)C(C#N)=C(N)O3` (configuration not stated) is 21.1% (inactive); for `COc1cccc2sc(NNC(=O)c3nc4ccccc4s3)nc12` it is 14.9% (inactive).

In the case of `COc1ccccc1/C=N\Nc1cc(C)nc(-n2nc(C)cc2C)n1`, the viability is 3.9% (active). The figure for `CN(C)c1ccc(/C=N/NC(=O)c2ccc(Cn3cc(Br)cn3)o2)cc1` is 103% (inactive).

Take `Cc1cc(N2CCOCC2)nc(-c2ccc(Br)cc2)n1`: the viability is 82.4% (inactive).

On to `Cc1ccccc1OC/C(O)=C(\C#N)c1nc2ccccc2[nH]1`, for which the viability was 78.6% (inactive). To `O=C(/C=C/c1ccccc1)c1ccoc1` belongs 10.1% (inactive); to `O=C(NCc1ccccc1Cl)C1CCC(CNc2c(N3CCCCC3)c(=O)c2=O)CC1` (configuration not stated), 98.7% (inactive). With `Oc1c(CN2CCN(c3ccc(F)cc3)CC2)cc(Cl)c2cccnc12`, the viability is 3.91% (active). To `COc1ccc(/C=C/C(=O)c2cc(Br)ccc(=O)c2O)cc1` belongs 11.3% (inactive); to `Cc1ccc(-c2nc3c(cnn3-c3ccccc3)c(=O)o2)cc1`, 95.4% (inactive); to `CCC(C(=O)OCC(=O)Nc1ccccc1-c1ccccc1)c1ccccc1` (configuration not stated), 92.8% (inactive). Consider `Cc1nc(NCCN)c(C#N)c2c1COC(C)(C)C2`, for which the viability is 94.1% (inactive). The figure for `CC(=O)Nc1cccc(/C(C)=N/NC(=O)c2c(-c3ccccc3Cl)noc2C)c1` is 54.6% (inactive); for `COc1cc(/C=N\NC(=O)CNC(=O)c2cccc([N+](=O)[O-])c2)ccc1O` it is 79% (inactive). The figure for `NC(N)=N/N=C/c1ccc(OCc2ccc(Cl)cc2Cl)cc1` is 1.64% (active); for `CCN1CCCC1CNc1ncnc2c1[nH]c1ccc(F)cc12` (configuration not stated) it is 82.2% (inactive); for `Cc1ccc2[nH]c(=O)c(CC=C(Cl)Cl)c(C)c2c1` it is 88.7% (inactive). The figure for `CCC(C)(C(=O)Nc1ccccc1C)N(C(=O)CNC(C)=O)c1ccc(C)cc1` (configuration not stated) is 92.2% (inactive); for `COc1cc2c(cc1O)C(SC)=NC(C)(C)C2` it is 2.29% (active).

Turning to `Cc1c(/C=N/N2C(=O)C3C4C=CC(C4)C3C2=O)c2ccccc2n1C` (configuration not stated), the viability was 90.7% (inactive). To `C/C(=N\Nc1ccc([N+](=O)[O-])cc1)c1ccc(-n2nncc2C(C)(C)C)cc1` belongs 97.1% (inactive); to `Cc1nc(-c2ccccc2)sc1C(=O)/C=C/c1ccccc1`, 4.4% (active). As to `Cc1cccc(NC(=O)Cn2c(=O)n(Cc3ccccc3)c(=O)c3c(C)c(C)sc32)c1`, the viability was 77% (inactive).

In the case of `CCOC(=O)NN1C(=O)c2ccccc2NC1c1ccccc1O` (configuration not stated), the viability was 95% (inactive). The figure for `Cc1ccc(/C=N\n2c(-c3ccccc3)n[nH]c2=S)s1` is 94.7% (inactive).

On to `Cc1ccc(C)c(NC(=O)CCC(=O)NNC(=O)c2cccs2)c1`, for which the viability is 96.8% (inactive). The figure for `CC(Nc1nc(N2CCCC2)nc2ccccc12)c1ccccc1` (configuration not stated) is 1.19% (active); for `O=C(/C=C\c1ccc2c(c1)OCO2)NC1(C(=O)Nc2ccc3c(c2)OCCO3)CCCCC1` it is 102% (inactive); for `COc1cccc2cc(C(=O)N3CCN(C(=O)c4ccccc4)CC3)c(=O)oc12` it is 100% (inactive). Take `CCCCc1nc(NCc2ccccc2)c(C#N)c2c1CCCC2`: the viability was 81% (inactive). The figure for `Cc1ccc(O)c(-c2cc(C(=O)Nc3c(C)n(C)n(-c4ccccc4)c3=O)[nH]n2)c1` is 80.2% (inactive); for `COC1=CCC2([N+](=O)[O-])CN(CC(=O)O)CC1([N+](=O)[O-])C2` (configuration not stated) it is 99% (inactive); for `O=C(/C=C/c1cccs1)NCc1cccnc1` it is 91.2% (inactive). To `CCc1ccc(-c2nn(-c3ccccc3)cc2CSC(=N)N)cc1` belongs 1.57% (active). To `CCCCC(=O)NCc1ccc(F)cc1` belongs 93.4% (inactive). As to `CCOC(=O)c1cc2c(=O)n3ccccc3nc2n(CC(C)C)c1=NC(=O)c1c(-c2c(F)cccc2Cl)noc1C`, the viability was 66.4% (inactive).

For the compound `CCOC(=O)C1=C(C)NC(=S)NC1c1cccs1` (configuration not stated), the viability is 84.5% (inactive).

Regarding `O=C(Nc1ccc(CSc2ccccc2)cc1)c1ccc(CN2CCOCC2)cc1`, the viability was 12.2% (inactive). With `O=C(c1cccc2ccccc12)N1CCN(c2ccccc2F)CC1`, the viability was 83.3% (inactive). To `COC(=O)[C@@H]1CC[C@H](C)[C@@H](c2ccc(C)cc2)N1C(=O)c1ccc(/C=N/O[C@H](C)c2cn([C@@H]3COC[C@H]3O)nn2)cc1` belongs 86.4% (inactive); to `COc1ccccc1-n1nnnc1S(=O)(=O)Cc1ccc(Cl)cc1`, 2.91% (active); to `CCc1cccc(C)c1NC(=O)COC(=O)Cc1ccsc1`, 80.8% (inactive). The figure for `COC(=O)c1cc(NC(=O)Cc2ccccc2[N+](=O)[O-])ccc1Cl` is 80.7% (inactive). To `C[C@@H](O)c1nc2ccccc2n1N` belongs 96% (inactive); to `Cc1cccc(CSc2ccc(-c3cccs3)nn2)c1`, 75.7% (inactive); to `COC(=O)/C(=C1\Oc2ccc(C(C)(C)C)cc2S1)C(F)(F)F`, 102% (inactive). Consider `O=C(/C=C/Sc1ncn[nH]1)c1ccc(Cl)cc1`, for which the viability is 4.54% (active). To `O=[N+]([O-])c1ccc(N/N=C2/CCCCC2c2ccccn2)c([N+](=O)[O-])c1` (configuration not stated) belongs 79.6% (inactive); to `COc1ccc(-n2c(C)cc(C(=O)CN3C(=O)NC4(CCc5ccccc54)C3=O)c2C)cc1` (configuration not stated), 70.1% (inactive). The figure for `CC(=O)NS(=O)(=O)c1ccc(NC(=O)C2C3C=CC(C3)C2C(=O)O)cc1` (configuration not stated) is 98.2% (inactive). Turning to `O=C(Nc1ccccc1F)c1ccccc1-c1ccc(C(F)(F)F)cc1`, the viability was 77.4% (inactive). `CCC(C)C(=O)Nc1cc([N+](=O)[O-])ccc1Cl` (configuration not stated): the viability was 96.4% (inactive). To `Cc1cccc(N2CCN(C(=O)c3cnn4c(C(F)F)cc(-c5ccccc5)nc34)CC2)c1C` belongs 2.3% (active); to `COc1ccc(C/C(C)=N/NC(=O)c2ccncc2)cc1`, 91.1% (inactive). For `CCOC(=O)CN(Cc1ccc(OC)c(OC)c1)S(=O)(=O)c1ccc(OC)cc1`, the viability is 91.4% (inactive).

As for `COc1ccc(/C=C(/CC(=O)Nc2ccc(C)cc2)c2nc3ccccc3s2)cc1`, the viability was 73% (inactive). As for `COC(=O)Cn1c(=NC(=O)c2cc(OC)c(OC)c(OC)c2)sc2cc(OC)ccc21`, the viability is 81.5% (inactive). The figure for `O=C(NC(Nc1nc2ccc([N+](=O)[O-])cc2s1)(C(F)(F)F)C(F)(F)F)c1ccccc1` is 1.34% (active); for `COC(=O)c1sccc1NC(=O)COc1ccc(Cl)cc1` it is 68.7% (inactive); for `Cc1sc2nc(CC(N)=O)[nH]c(=O)c2c1-c1ccccc1` it is 90.4% (inactive). To `OC(CNCC1CCCO1)Cn1c2ccc(Br)cc2c2cc(Br)ccc21` (configuration not stated) belongs 1.48% (active). The figure for `Cc1cc(Nc2ccccc2)nc(N)n1` is 93.5% (inactive); for `CCN1CCN(C(c2cccnc2)c2cc(Cl)c3cccnc3c2O)CC1` (configuration not stated) it is 45.3% (inactive); for `CC(=O)Nc1ccc(NC(=O)C(C)OC(=O)c2ccccc2C(=O)c2ccc(Cl)c([N+](=O)[O-])c2)cc1` (configuration not stated) it is 8.71% (inactive). For `CCCC(NC(=O)c1ccco1)c1nc2ccccc2[nH]1` (configuration not stated), the viability is 101% (inactive). In the case of `CC1=C(C)CC(C(=O)NNC(=O)c2ccccc2O)C(C(=O)O)C1` (configuration not stated), the viability is 5.74% (active).

As to `CC1=C(C)CC(C(=O)NNC(=O)c2csc3c2CCC(C(C)(C)C)C3)C(C(=O)O)C1` (configuration not stated), the viability is 95.9% (inactive). Take `Cc1ccc(NC(=O)COC(=O)CCc2nc3ccccc3n2-c2ccccc2)c(C)c1`: the viability was 79.9% (inactive).
